We go through five compounds from PubChem BioAssay.

Results filed as inconclusive are left out. The source made the active and inactive calls.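 The calls were made as follows, unless noted: active = percent response above a set limit, the screen-wide mean plus 3 SD (cut at about 130% in these data); inactive = the rest.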

The nature of experiment [1]: yeast TOR pathway RPL19A-GFP modulators, primary screen, cell-based, S. cerevisiae, multiplex flow cytometry (AID 1862; in the data active = percent of DMSO control GFP below about 86%;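 also: lower values mimic rapamycin by blocking the RPL19A rise seen in DMSO cells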). The note with it: S. cerevisiae RPL19A-GFP strain, flow cytometry fluorescence, 3 h; at 10 µM; stronger effect = lower value.
Experiment [2] in a line: modulators of MEP2-GFP levels in yeast, primary screen, S. cerevisiae, multiplex flow cytometry (AID 1867;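 active = GFP response, as percent of the DMSO control, above the screen-wide mean plus 3 SD, about 139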;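 also: median GFP channel fluorescence of barcode-gated MEP2-GFP cells measured by flow cytometry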). The note with it: S. cerevisiae MEP2-GFP strain, 3 h, at 10 µM, stronger effect = higher value, 100% means same as DMSO wells.
Experiment [3] can be described thus: modulators of CIT2-GFP expression in yeast, primary screen, S. cerevisiae, GFP fusion, multiplex flow cytometry (AID 1870).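 Also: barcoded CIT2-GFP strain pooled with four other GFP strains with rapamycin as positive control; median GFP fluorescence per well over plate mean of DMSO wells so 100% = DMSO.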 The note with it: 3 h, at 10 µM, stronger effect = higher value.
The nature of experiment [4]: modulators of LAP4-GFP expression in yeast, primary screen, S. cerevisiae, multiplex flow cytometry (AID 1873;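 active = GFP signal, as percent of the solvent control, above the screen mean plus 3 SD, about 149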). The note with it: 3 h, at 10 µM, stronger effect = higher value.
The nature of experiment [5]: modulators of AGP1-GFP expression in yeast TOR pathway, primary screen, cell-based, multiplex flow cytometry, S. cerevisiae (AID 1887;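 active = GFP signal above the screen-wide mean plus 3 SD, that is over about 124.5% of the solvent control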;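 also: AGP1-GFP fusion strain of S. cerevisiae within a five-strain barcoded multiplex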). Conditions: 3 h, at 10 µM, stronger effect = higher value.
The nature of experiment [6]: inhibitors of CD8+ T cell-vesicle binding, pilot screen, LFA-1/ICAM-1 modulator project, MLPCN validation set, flow cytometry (AID 2523;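 active = response below a set limit, under 55% cells CD8-positive and vesicle-bound, and CD8 cells' 90th-percentile brightness under 279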;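 as to vesicle binding response: mean PE anti-B7-1 fluorescence of CD8+ cells relative to row control; 100% = QL9-loaded vesicles with DMSO vehicle in the same plate row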). Conditions: 2C mouse CD8+ T cells, at 7 µM, stronger effect = lower value; double positive events: measured here: CD8+/vesicle+ event percentage.
Experiment [7] deals with Integrin beta-1 (Homo sapiens) + Integrin alpha-4 (Homo sapiens) (UniProt P13612+P05556). Put plainly: inhibition of HUTS-21 binding to VLA-4, pilot screen, VLA-4 allosteric modulator project, U937 cells, HUTS-21 mAb, flow cytometry, validation set (AID 2674;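 active = inhibition above 50%, about 3 SD of the validation set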;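 also: antibody binding induced by the VLA-4 ligand LDV present at three times its Kd; 0% = LDV ligand with antibody and no compound and 100% = antibody without LDV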). The note with it: HUTS-21 LIBS mAb binding, at 6.7 µM, stronger effect = higher value, binding induced by LDV ligand.
Experiment [8] is described as follows: superoxide lowering in aged yeast cells, pilot screen, validation compound set (AID 2706;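 active = superoxide response below 65% of plate, a cut near 3 SD across the whole screen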;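 also: yeast exposed to compound for one week at 30 degrees C before staining; 100% = mean of all compound wells on the same plate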). The note with it: S. cerevisiae aging, superoxide DHE fluorescence; at 10 µM; stronger effect = lower value.
The target of experiment [9] is Beta-adrenergic receptor kinase 1 (Homo sapiens) (UniProt P25098). Put plainly: GRK2 binders displacing RNA aptamer, biochemical, validation, human GRK2, bead flow cytometry (AID 488806;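 active = aptamer binding inhibition above 30%, about 3 SD of noise from non-fluorescent compounds; inactive = inhibition at or below 30%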). Conditions: bead-bound GRK2, FAM-aptamer displacement, at 10 µM, stronger effect = higher value.
Experiment [10] has as its target Beta-2 adrenergic receptor (Homo sapiens) (UniProt P07550). Put plainly: beta2AR agonists driving receptor internalization, pilot screen, cell-based, FAP fluorogen, flow cytometry, validation set (AID 504459;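 active = percent response above 42, roughly 3 SD of non-fluorescent test compounds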;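 also: agonist-driven loss of surface beta2AR via internalization measured by FAP dye flow cytometry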). Conditions: Am2.2-beta2AR cells, FAP surface receptor flow cytometry; at 10 µM; stronger effect = higher value.
Experiment [11] has as its target AP-2 complex subunit beta (Homo sapiens) (UniProt P63010). Briefly: inhibitors of arrestin peptide binding to AP2, pilot screen, biochemical, validation set, GST-AP2 beads, flow cytometry (AID 504541;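 active = inhibition above 54%, about 3 SD of non-fluorescent compounds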;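 also: AP2 carries R879A mutation and is captured from E. coli lysate; bead-bound FITC arrestin peptide fluorescence measuring arrestin peptide binding to AP2; 0% = DMSO wells and 100% = excess unlabeled arrestin peptide control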). The note with it: FITC arrestin peptide, at 10 µM, stronger effect = higher value, AP2 beta2 appendage fragment, R879A mutant.
Experiment [12] in a line: yeast V-ATPase proton transport modulators, S. cerevisiae, pHLuorin, HTS validation (AID 504600; in the data active = response above about 15%;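 also: plate controls were DMSO for no effect and reference compound for full effect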). Conditions: S. cerevisiae pHLuorin cytosolic pH, at 10 µM, stronger effect = higher value.
Experiment [13] deals with anti-desmoglein-3 scFv antibody binding to human DSG3. Briefly: inhibitors of anti-DSG3 scFv binding to DSG3, pilot screen, biochemical, validation compound set, bead-based, flow cytometry (AID 588368;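 active = binding below the plate cutoff, the plate median minus 3 SD, with a reading above zero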;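 also: signal is the median channel fluorescence of bead-bound GFP antibody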). The note with it: Protein G beads, DSG3-Fc, scFv-GFP binding, at 10 µM, stronger effect = lower value.
Experiment [14] in a line: inhibitors of fungal efflux pumps CDR1, CDR2, MDR1, pilot screen, validation compound set, multiplex, phenotypic (AID 588506;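 active = efflux inhibition above 0.42, the validation set average plus 4 SD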;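 also: Nile Red retained in cells so higher fluorescence means more efflux inhibition; 0 = negative control wells and 1 = enniatin B 25 µM full block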). The note with it: S. cerevisiae pump-expressing triplex, Nile Red efflux flow cytometry; at 10 µM; stronger effect = higher value; the pumps come from Candida albicans.
Experiment [15] has as its target ATP-binding cassette sub-family B member 6 (Homo sapiens) (UniProt Q9NP58). Briefly: ABCB6 transporter inhibitors, pilot screen, K562-ABCB6 cells, flow cytometry, validation set (AID 588550;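 active = inhibition above the screen-wide mean plus 3 SD, about 51%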;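 also: 0% = DMSO wells and 100% = benzethonium chloride 70 µM positive control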). Conditions: K562-ABCB6 porphyrin accumulation, 1 h, at 10 µM, stronger effect = higher value.
Experiment [16] is described as follows: promoters of myeloid differentiation in arrested cells, primary screen, cell-based, GFP/MAC1 double positive, flow cytometry, validation set (AID 588685;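 active = differentiation response of at least 50%, scaled between solvent and reference control, from cells with both markers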;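 also: compound exposure lasts four days before antibody staining and flow analysis; 0% = DMSO wells and 100% = 5 µM fulvestrant positive control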). Conditions: ER-HoxA9 marrow cells, stronger effect = higher value, normalized: vehicle 0, fulvestrant 100.

Chain of Beta-adrenergic receptor kinase 1 (Homo sapiens) (P25098 whole entry, looked up): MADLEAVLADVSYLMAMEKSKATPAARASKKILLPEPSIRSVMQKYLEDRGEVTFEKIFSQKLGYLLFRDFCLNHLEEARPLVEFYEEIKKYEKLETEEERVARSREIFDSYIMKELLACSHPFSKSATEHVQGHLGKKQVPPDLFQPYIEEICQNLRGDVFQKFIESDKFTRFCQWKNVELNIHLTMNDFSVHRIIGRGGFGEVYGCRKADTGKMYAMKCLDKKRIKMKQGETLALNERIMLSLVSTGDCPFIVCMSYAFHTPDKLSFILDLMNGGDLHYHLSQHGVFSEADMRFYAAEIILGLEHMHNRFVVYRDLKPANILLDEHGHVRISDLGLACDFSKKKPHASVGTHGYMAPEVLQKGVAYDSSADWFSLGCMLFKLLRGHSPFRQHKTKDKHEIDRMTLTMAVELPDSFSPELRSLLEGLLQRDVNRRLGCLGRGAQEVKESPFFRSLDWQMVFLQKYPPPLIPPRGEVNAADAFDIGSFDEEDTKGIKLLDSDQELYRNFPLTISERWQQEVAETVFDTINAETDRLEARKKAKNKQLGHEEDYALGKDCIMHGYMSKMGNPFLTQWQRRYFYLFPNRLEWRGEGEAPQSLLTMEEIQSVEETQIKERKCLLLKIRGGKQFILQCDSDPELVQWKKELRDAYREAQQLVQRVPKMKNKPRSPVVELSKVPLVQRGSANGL
Chain of Beta-2 adrenergic receptor (Homo sapiens) (P07550 whole entry, looked up): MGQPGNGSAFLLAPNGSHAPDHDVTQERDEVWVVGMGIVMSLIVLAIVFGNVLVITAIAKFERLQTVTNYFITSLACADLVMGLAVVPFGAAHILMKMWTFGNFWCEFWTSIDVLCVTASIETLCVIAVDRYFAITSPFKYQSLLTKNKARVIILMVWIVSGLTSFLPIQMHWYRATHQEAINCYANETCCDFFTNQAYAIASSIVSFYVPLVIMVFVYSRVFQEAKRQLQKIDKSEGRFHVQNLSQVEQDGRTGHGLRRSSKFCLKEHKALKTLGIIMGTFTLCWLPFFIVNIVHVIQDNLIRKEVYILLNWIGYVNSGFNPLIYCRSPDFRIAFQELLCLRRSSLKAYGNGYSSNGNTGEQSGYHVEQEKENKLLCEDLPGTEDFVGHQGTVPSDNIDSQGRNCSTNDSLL
Chain of AP-2 complex subunit beta (Homo sapiens) (P63010 whole entry, looked up, the tested form may be a part, one chain of several): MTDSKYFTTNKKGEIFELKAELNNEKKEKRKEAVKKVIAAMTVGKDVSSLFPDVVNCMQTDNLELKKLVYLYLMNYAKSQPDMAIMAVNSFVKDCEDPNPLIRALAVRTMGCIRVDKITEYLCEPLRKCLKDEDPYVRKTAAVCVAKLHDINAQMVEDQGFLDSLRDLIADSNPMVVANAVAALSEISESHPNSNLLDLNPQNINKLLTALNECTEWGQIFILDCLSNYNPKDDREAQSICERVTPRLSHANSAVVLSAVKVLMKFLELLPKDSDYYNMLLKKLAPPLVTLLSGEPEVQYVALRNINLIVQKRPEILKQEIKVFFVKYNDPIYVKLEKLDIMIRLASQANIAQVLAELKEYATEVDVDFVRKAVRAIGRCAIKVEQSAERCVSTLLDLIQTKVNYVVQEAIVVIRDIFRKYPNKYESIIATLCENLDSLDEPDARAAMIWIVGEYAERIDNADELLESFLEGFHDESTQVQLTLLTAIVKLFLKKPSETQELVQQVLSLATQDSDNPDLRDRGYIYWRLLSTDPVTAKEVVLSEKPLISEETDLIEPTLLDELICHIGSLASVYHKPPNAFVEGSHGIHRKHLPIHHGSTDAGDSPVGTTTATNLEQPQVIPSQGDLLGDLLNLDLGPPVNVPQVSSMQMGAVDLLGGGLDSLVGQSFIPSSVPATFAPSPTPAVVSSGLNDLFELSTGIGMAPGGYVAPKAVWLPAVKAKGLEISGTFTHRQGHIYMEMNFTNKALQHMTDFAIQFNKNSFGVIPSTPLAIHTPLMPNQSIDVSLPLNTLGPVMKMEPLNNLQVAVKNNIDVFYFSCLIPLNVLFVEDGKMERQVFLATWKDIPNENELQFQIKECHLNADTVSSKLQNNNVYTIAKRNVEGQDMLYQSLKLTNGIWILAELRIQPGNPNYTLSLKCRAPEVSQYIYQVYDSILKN
Chain of ATP-binding cassette sub-family B member 6 (Homo sapiens) (Q9NP58 whole entry, looked up): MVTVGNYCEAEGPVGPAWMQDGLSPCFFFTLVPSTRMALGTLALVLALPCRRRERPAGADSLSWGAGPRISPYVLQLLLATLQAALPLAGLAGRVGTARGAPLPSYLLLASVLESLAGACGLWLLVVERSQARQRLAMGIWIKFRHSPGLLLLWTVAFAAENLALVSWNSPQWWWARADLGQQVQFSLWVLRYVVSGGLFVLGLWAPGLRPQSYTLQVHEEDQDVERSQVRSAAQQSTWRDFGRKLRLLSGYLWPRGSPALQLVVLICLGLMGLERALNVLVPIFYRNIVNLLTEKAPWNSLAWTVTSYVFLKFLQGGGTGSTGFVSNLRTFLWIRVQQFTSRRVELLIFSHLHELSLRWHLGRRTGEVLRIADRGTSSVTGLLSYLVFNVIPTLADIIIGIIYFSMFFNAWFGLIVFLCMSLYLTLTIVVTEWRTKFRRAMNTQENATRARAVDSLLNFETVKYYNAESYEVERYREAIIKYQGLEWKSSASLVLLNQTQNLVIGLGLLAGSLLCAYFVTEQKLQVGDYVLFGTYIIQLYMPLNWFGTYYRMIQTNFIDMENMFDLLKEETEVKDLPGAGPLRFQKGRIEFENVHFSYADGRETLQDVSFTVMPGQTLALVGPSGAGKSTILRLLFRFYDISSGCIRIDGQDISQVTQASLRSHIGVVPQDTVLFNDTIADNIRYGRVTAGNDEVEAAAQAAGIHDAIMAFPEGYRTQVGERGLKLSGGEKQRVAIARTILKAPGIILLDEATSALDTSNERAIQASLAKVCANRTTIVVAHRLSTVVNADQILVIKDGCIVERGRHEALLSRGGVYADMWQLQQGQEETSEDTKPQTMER
Chain of Integrin beta-1 (Homo sapiens) + Integrin alpha-4 (Homo sapiens) (P05556 whole entry, looked up): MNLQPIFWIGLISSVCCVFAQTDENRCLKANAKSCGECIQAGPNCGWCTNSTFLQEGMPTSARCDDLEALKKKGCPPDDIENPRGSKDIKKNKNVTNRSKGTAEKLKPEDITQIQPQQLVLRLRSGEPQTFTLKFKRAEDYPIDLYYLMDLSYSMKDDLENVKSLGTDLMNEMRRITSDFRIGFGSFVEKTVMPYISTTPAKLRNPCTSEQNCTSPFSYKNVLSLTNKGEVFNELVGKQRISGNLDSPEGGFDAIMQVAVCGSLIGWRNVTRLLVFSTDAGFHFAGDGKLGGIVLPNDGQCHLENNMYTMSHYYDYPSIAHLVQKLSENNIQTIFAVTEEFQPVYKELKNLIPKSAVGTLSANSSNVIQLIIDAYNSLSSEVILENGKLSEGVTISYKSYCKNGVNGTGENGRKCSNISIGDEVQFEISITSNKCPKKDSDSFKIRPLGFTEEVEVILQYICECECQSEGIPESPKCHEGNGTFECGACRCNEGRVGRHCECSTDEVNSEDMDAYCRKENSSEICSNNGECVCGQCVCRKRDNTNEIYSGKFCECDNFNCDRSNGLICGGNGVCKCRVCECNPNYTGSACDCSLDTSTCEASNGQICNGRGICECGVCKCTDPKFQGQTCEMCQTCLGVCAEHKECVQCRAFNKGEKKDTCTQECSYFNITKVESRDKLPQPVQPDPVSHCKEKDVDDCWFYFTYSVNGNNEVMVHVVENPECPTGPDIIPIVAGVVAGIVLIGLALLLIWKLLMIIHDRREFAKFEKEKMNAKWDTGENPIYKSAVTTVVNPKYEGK
Chain of Integrin beta-1 (Homo sapiens) + Integrin alpha-4 (Homo sapiens) (P13612 whole entry, looked up): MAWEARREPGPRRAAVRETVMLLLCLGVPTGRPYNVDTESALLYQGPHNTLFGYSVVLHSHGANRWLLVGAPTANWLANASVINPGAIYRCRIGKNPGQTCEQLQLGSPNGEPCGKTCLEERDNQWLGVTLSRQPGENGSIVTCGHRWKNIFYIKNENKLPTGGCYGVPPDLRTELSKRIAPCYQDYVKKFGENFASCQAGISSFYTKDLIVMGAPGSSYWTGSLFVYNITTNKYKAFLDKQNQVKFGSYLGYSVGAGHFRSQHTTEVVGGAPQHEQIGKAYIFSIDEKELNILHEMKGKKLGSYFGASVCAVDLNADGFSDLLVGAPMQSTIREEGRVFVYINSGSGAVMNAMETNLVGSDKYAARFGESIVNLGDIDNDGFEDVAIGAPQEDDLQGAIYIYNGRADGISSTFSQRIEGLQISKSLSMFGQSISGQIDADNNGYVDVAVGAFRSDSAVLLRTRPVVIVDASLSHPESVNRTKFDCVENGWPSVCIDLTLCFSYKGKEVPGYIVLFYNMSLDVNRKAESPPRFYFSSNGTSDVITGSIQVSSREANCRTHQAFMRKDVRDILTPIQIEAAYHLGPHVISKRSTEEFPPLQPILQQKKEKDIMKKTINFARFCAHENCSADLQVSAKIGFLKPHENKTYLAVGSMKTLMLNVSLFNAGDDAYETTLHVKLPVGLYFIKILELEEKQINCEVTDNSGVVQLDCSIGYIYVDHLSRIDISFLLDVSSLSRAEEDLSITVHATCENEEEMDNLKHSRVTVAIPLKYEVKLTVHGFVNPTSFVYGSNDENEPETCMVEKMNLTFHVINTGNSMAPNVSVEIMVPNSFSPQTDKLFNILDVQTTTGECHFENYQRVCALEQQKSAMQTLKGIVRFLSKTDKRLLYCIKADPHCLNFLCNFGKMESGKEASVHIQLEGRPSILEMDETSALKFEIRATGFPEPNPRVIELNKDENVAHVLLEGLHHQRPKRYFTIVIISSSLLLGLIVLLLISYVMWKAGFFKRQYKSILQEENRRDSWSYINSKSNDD

Turning to `NNC(=O)c1cc(O)c(O)c(O)c1`, in experiment [1], the percent of DMSO control GFP is 105% (inactive). For the same compound, the GFP response vs DMSO was 88.8% (inactive) in [2] and 96% (inactive) in experiment [4]. Besides, in experiment [3], the percent response of DMSO control was 114% (inactive). The GFP response, % of DMSO in [5] is 106% (inactive). Further, the double positive events in experiment [6] is 59%. Further, in experiment [6], the vesicle binding response was 149% (inactive). The inhibition in experiment [7] was -1.49% (inactive); in experiment [11], 12% (inactive); in experiment [15], 5% (inactive). In addition, the superoxide response (% of plate) in experiment [8] is 93.7% (inactive). Further, the aptamer binding inhibition in experiment [9] was 4% (inactive). Moreover, the response in experiment [10] was -4.68% (inactive); in [12], 1.02% (inactive). In [13], the binding (% of control) was 91.2% (inactive). Moreover, the efflux inhibition (fraction of control) in experiment [14] was -0.1 (inactive). The differentiation response in experiment [16] is -2.69% (inactive).

For the compound `CC(C[N+](C)(C)C)OC(N)=O` (stereo not given), the percent of DMSO control GFP in [1] is 100% (inactive). Besides, the GFP response vs DMSO in [2] was 98.6% (inactive); in experiment [4], 104% (inactive). The percent response of DMSO control in experiment [3] is 89.9% (inactive). Besides, in [5], the GFP response, % of DMSO was 110% (inactive). The same compound returned a double positive events in experiment [6] of 66.5%. In [6], the vesicle binding response is 164% (inactive). For the same compound, the figures for the inhibition in [7], in [11] and in experiment [15] were 11.7% (inactive), -15.8% (inactive) and 12% (inactive), respectively. For the same compound, in experiment [8], the superoxide response (% of plate) is 96.5% (inactive). In addition, the aptamer binding inhibition in experiment [9] is 2% (inactive). Further, the response in experiment [10] was -16.4% (inactive); in experiment [12], 0.77% (inactive). For the same compound, in [13], the binding (% of control) was 103% (inactive). Moreover, the efflux inhibition (fraction of control) in experiment [14] was 0.08 (inactive). In addition, the differentiation response in [16] is 0% (inactive).

With `CC1(C)CC(O)(CNCc2ccc3c(c2)OCO3)CCO1` (stereo not given), the percent of DMSO control GFP in experiment [1] is 103% (inactive). Also, the GFP response vs DMSO in experiment [2] was 102% (inactive); in experiment [4], 106% (inactive). Moreover, the percent response of DMSO control in experiment [3] is 101% (inactive). Further, in experiment [5], the GFP response, % of DMSO is 105% (inactive). The compound further came in with a double positive events in experiment [6] of 66.2%. The vesicle binding response in experiment [6] was 192% (inactive). The inhibition was 15.9% (inactive) in [7], 44.7% (inactive) in [11] and 2% (inactive) in [15]. Further, the superoxide response (% of plate) in [8] is 104% (inactive). Further, the aptamer binding inhibition in experiment [9] is 1% (inactive). Also, the response was -24.4% (inactive) in experiment [10] and -2.49% (inactive) in experiment [12]. For the same compound, the binding (% of control) in experiment [13] is 104% (inactive). Besides, in [14], the efflux inhibition (fraction of control) is -0.04 (inactive). Also, the differentiation response in [16] was 0.92% (inactive).

In the case of `COc1ccccc1/C=C/CN1CCN(Cc2ccc(F)cc2)C(CCO)C1` (stereo not given), in experiment [1], the percent of DMSO control GFP is 101% (inactive). In addition, the GFP response vs DMSO in experiment [2] is 98.8% (inactive); in experiment [4], 91.6% (inactive). The percent response of DMSO control in experiment [3] is 98.2% (inactive). The GFP response, % of DMSO in [5] was 98.5% (inactive). Besides, in [6], the double positive events turned out to be 63.2%. Besides, in experiment [6], the vesicle binding response was 171% (inactive). The inhibition in experiment [7] is -3.18% (inactive); in experiment [11], -20.3% (inactive); in experiment [15] it was 8% (inactive). The superoxide response (% of plate) in [8] is 92.6% (inactive). Also, the aptamer binding inhibition in [9] was 1% (inactive). Also, the response in experiment [10] was 9.17% (inactive); in experiment [12] it was 0.79% (inactive). Besides, the binding (% of control) in [13] is 107% (inactive). Moreover, the efflux inhibition (fraction of control) in [14] was -0.38 (inactive). In addition, the differentiation response in experiment [16] was -3.4% (inactive).

In the case of `Cc1cccc(NC(=O)c2cc3ccccc3o2)c1`, in experiment [1], the percent of DMSO control GFP was 94.6% (inactive). Moreover, the results for the GFP response vs DMSO in experiment [2] and in experiment [4] were 115% (inactive) and 90.8% (inactive), respectively. Further, the percent response of DMSO control in experiment [3] was 112% (inactive). The GFP response, % of DMSO in experiment [5] is 86.3% (inactive). Further, the double positive events in [6] came out at 69.2%. For the same compound, the vesicle binding response in [6] was 162% (inactive). Further, the inhibition was 5.49% (inactive) in experiment [7], 1.31% (inactive) in experiment [11] and 17% (inactive) in [15]. In [8], the superoxide response (% of plate) was 90.5% (inactive). The aptamer binding inhibition in experiment [9] is 2% (inactive). Besides, the response in experiment [10] is -1.7% (inactive); in experiment [12], -0.5% (inactive). Moreover, in [13], the binding (% of control) is 102% (inactive). Moreover, the efflux inhibition (fraction of control) in experiment [14] was -0.24 (inactive). For the same compound, the differentiation response in experiment [16] was 3.28% (inactive).
